In ChEMBL document CHEMBL2218924, “A broad activity screen in support of a chemogenomic map for kinase signalling research and drug discovery” (Biochem J, 2013):

What follows are molecules tested against T1, Tyrosine-protein kinase ZAP-70 (Homo sapiens) (UniProt P43403). Details: at 10 µM.
T1 sequence (whole entry): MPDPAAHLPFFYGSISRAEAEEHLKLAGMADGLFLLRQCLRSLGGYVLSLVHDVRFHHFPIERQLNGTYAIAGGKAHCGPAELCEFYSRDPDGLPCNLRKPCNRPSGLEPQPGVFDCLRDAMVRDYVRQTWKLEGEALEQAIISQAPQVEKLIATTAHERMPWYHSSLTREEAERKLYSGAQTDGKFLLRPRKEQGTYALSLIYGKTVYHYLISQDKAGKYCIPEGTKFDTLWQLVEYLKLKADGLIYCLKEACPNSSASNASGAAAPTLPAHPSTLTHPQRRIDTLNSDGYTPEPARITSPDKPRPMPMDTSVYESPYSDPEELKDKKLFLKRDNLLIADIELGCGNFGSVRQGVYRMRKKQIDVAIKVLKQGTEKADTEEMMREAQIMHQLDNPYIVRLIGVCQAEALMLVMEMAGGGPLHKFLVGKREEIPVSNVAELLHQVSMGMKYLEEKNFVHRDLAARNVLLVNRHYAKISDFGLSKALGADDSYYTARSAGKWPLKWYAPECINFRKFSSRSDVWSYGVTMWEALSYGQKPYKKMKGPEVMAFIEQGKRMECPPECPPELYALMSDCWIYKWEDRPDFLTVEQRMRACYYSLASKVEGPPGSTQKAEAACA

Row | SMILES | residual activity [%]
1 | Cn1cnc2cc3c(Nc4cccc(Br)c4)ncnc3cc21 | 89
2 | Oc1n[nH]c2nnc(-c3c(-c4ccccc4)nn4ccccc34)cc12 | 99
3 | O=[N+]([O-])c1ccc(-c2nc(-c3ccc(F)cc3)c(-c3ccncc3)[nH]2)cc1 | 122
4 | CCC(=O)Nc1ccc2ncnc(Nc3cccc(Br)c3)c2c1 | 109
5 | O=C(O)c1ccc2c3c1cccc3c(=O)n1c3ccccc3nc21 | 111
6 | Nc1ccc2ncnc(NCCc3ccc(Oc4ccccc4)cc3)c2c1 | 108
7 | Cn1cc(/C=C2\C(=O)Nc3ccc(S(N)(=O)=O)cc32)c2ccccc21 | 125
8 | CO[C@H]1C[C@@H]2CC[C@@H](C)[C@@](O)(O2)C(=O)C(=O)N2CCCC[C@H]2C(=O)O[C@H]([C@H](C)C[C@@H]2CC[C@@H](O)[C@H](OC)C2)CC(=O)[C@H](C)/C=C(\C)[C@@H](O)[C@@H](OC)C(=O)[C@H](C)C[C@H](C)/C=C/C=C/C=C/1C | 121
9 | CC(=O)O/N=C1\C(=C2\C(=O)Nc3cc(Br)ccc32)Nc2ccccc21 | 87
10 | CCOc1cc2ncnc(Nc3cccc(Br)c3)c2cc1OCC | 119
11 | Cc1cc2ncc(-c3ccccc3)nc2cc1C | 98
12 | Cn1sc(=O)n(Cc2ccccc2)c1=O | 96
13 | O=C1NC(=O)c2cc(Nc3ccc(F)cc3)c(Nc3ccc(F)cc3)cc21 | 119
14 | CC(=O)c1ccc(N2CCOCC2)cc1O | 86
15 | CN(C)c1ccc(/C=C2\C(=O)Nc3ccccc32)cc1 | 115
16 | Oc1ccc(-c2nc(-c3ccc(F)cc3)c(-c3ccncc3)[nH]2)cc1 | 119
17 | CC(C)c1nn(-c2c(Cl)cccc2Cl)c2nc(Cc3ccc(OCCO)cc3)[nH]c(=O)c12 | 84
18 | O=C1c2ccccc2-[n+]2ccc3c([nH]c4ccccc43)c21 | 132
19 | Nc1nc(Nc2ccc(S(N)(=O)=O)cc2)nn1C(=S)Nc1c(F)cccc1F | 86
20 | O=C1Nc2ccccc2/C1=C1/Nc2ccccc2/C1=N\OCCC(O)CO (stereo not given) | 98
